Laboratory results taken from PubChem BioAssay.
Active and inactive are the calls of the source.

What was measured:
[1] = binders of probe aFSTL3 on microarray, primary screen, stem cell growth factor project, biochemical, small-molecule microarray, fluorescence 635/667 (AID 1064); conditions: higher = more signal;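 also: measures binding of the biotinylated anti-FSTL3 antibody to printed compounds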
[2] = binders from COS7 lysate, DM2A8 probe, primary screen, torsin A project, cell lysate, small-molecule microarray, fluorescence 635/667 (AID 1065); conditions: higher = more signal, COS7 lysate expressing mutant human TOR1A
[3] = binders of probe aFGF2 on microarray, primary screen, stem cell growth factor project, biochemical, small-molecule microarray, fluorescence 635/667 (AID 1067); conditions: higher = more signal;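 also: measures binding of biotinylated aFGF2 protein to printed compounds on slides; z-score merges feature fluorescence and signal-to-noise across triplicate slides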
[4] = binders of probe aFGF10 on microarray, primary screen, stem cell growth factor project, biochemical, small-molecule microarray, fluorescence 635/667 (AID 1071); conditions: higher = more signal;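 also: score merges 667 nm spot intensity and signal to noise from triplicate slides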
[5] = target: Neurogenic locus notch homolog protein 2 (Homo sapiens) (UniProt Q04721); assay: Notch2 binders on small-molecule microarrays, primary screen, biochemical, small-molecule microarray, 635 nm fluorescence, stem cell growth factors (AID 1073); conditions: Notch2 binding, higher = more signal
[6] = target: Pro-neuregulin-1, membrane-bound isoform (Homo sapiens) (UniProt Q02297); assay: NRG1 binders on small-molecule microarrays, primary screen, psychiatric disease protein project, biochemical, small-molecule microarray, fluorescence 635/667 (AID 1075); conditions: NRG1 binding, 635 nm fluorescence, higher = more signal;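 also: score combines 667 nm spot fluorescence with signal to noise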
[7] = system: Neuregulin-1 EGF-like domain; assay: binders of neuregulin-1 EGF-like domain, primary screen, biochemical, small-molecule microarray, 635 nm fluorescence (AID 1081); conditions: small-molecule microarray binding, higher = more signal;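 also: binding of the protein to compounds printed on small-molecule microarray slides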
[8] = FRG1 promoter luciferase signal modulators, primary screen, FRG1 inhibition for FSHD, cell-based, C2C12 myotubes, firefly/Renilla luciferase, luminescence (AID 1084); conditions: higher = more signal, called active from +8 up or from −8 down
[9] = binders of probe aFST on microarray, primary screen, stem cell growth factor project, biochemical, small-molecule microarray, fluorescence 635/667 (AID 1086); conditions: higher = more signal;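 also: score merges 667 nm fluorescence with signal-to-noise of each printed compound spot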
[10] = binders of probe aHhip on microarray, primary screen, stem cell growth factor project, biochemical, small-molecule microarray, fluorescence 635/667 (AID 1087); conditions: higher = more signal;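 also: score merges spot fluorescence at 667nm with spot signal to noise ratio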
[11] = system: PRMT1 (protein arginine N-methyltransferase 1); assay: PRMT1 binders on small-molecule microarrays, primary screen, biochemical, small-molecule microarray, 635 nm fluorescence (AID 1088); conditions: small-molecule microarray binding, higher = more signal;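 also: binding of Prmt1 protein to compounds spotted on small-molecule microarray slides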
[12] = yeast growth modulation, basal conditions, primary screen, YJM789 clinical isolate, OD600, 24 h (AID 1089);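 also: growth of clinical yeast isolate S. cerevisiae YJM 789 seeded 1000 cells per well; test concentration not given here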; conditions: S. cerevisiae YJM789 growth, higher = more signal, called active from +8 up or from −8 down
[13] = fission yeast growth modulation, primary screen, strain 972, OD600, 24 h, no modulator (AID 1090);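 also: basal condition with compound alone and no growth modifier present; test concentration not given here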; conditions: S. pombe 972 growth, higher = more signal, called active from +8 up or from −8 down
[14] = S. cerevisiae growth modulation with rapamycin, primary screen, strain BY4716, OD600, 96 h (AID 1091); conditions: higher = more signal, called active from +8 up or from −8 down; also: test concentration not given here
[15] = target: Torsin-1A-interacting protein 2 (Homo sapiens) (UniProt Q8NFQ8); assay: LULL1 binders on small-molecule microarray, primary screen, cell lysate, human LULL1 lysate, 635/667 nm fluorescence (AID 1092); conditions: hLULL1 lysate binding, 635 nm fluorescence, higher = more signal;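 also: probe is lysate of COS7 cells overexpressing human LULL1; score merges per-feature 667 nm fluorescence with signal-to-noise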
[16] = E. coli growth modulation, two-sided OD650, primary screen, E. coli filamentation project, strain DRC41, 24 h (AID 1093); conditions: OD650, 24 h, higher = more signal, called active from +8 up or from −8 down;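 also: MC1000 strain lacking acrAB efflux and sulA so SOS filamentation is blocked; test concentration not given here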
[17] = small-molecule microarray binders of probe aLefty2, primary screen, biochemical, biotinylated probe, 635/667 nm fluorescence (AID 1094); conditions: higher = more signal;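 also: score merges spot fluorescence near 667 nm with spot signal-to-noise ratio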
[18] = system: Noggin (protein binding on small-molecule microarray); assay: Noggin binders on small-molecule microarray, primary screen, biochemical, 635/667 nm fluorescence (AID 1095); conditions: 635 nm fluorescence, higher = more signal;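 also: score merges 667 nm feature fluorescence with signal to noise over triplicate slides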
[19] = target: Neurogenic locus notch homolog protein 3 (Homo sapiens) (UniProt Q9UM47); assay: NOTCH3 binders on small-molecule microarray, primary screen, biochemical, 635/667 nm fluorescence (AID 1096); conditions: NOTCH3 binding, 635 nm fluorescence, higher = more signal
[20] = small-molecule microarray binders of probe aEGFR, primary screen, biochemical, biotinylated probe, 635/667 nm fluorescence (AID 1097); conditions: higher = more signal;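 also: probe is a biotinylated anti-EGFR antibody binding compounds printed on slides; score combines fluorescence near 667 nm and signal to noise of each spot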

Sequence of Torsin-1A-interacting protein 2 (Homo sapiens) (Q8NFQ8 whole entry, looked up): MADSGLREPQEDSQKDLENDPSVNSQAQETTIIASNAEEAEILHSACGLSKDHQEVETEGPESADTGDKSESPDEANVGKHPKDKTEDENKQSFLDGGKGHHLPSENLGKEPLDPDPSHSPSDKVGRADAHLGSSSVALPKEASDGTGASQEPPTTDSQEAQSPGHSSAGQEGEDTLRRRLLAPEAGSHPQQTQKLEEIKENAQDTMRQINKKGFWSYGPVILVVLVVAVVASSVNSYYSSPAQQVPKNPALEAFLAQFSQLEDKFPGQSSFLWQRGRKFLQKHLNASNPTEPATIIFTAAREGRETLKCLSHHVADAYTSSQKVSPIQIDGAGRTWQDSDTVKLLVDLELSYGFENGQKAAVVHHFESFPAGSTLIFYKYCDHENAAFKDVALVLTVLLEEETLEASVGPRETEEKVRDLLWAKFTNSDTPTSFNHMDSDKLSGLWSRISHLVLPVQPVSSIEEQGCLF
Sequence of Pro-neuregulin-1, membrane-bound isoform (Homo sapiens) (Q02297 whole entry, looked up, the tested form may be a part, canonical isoform): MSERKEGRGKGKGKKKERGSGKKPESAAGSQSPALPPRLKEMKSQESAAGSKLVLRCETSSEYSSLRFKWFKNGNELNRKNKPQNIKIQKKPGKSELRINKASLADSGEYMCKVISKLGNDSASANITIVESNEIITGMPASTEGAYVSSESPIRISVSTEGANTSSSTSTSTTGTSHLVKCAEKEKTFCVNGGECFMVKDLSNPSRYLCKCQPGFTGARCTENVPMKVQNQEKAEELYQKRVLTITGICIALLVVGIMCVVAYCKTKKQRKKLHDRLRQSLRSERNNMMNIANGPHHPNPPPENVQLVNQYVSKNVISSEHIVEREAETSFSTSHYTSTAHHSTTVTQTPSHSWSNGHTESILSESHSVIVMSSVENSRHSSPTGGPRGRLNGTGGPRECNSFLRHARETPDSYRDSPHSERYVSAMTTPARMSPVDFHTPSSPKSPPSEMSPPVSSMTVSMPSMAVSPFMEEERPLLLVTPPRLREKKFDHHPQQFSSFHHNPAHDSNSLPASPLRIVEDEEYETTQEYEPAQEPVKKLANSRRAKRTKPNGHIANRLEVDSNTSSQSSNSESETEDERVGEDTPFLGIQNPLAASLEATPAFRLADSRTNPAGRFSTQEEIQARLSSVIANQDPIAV
Sequence of Neurogenic locus notch homolog protein 2 (Homo sapiens) (Q04721 whole entry, looked up, canonical isoform): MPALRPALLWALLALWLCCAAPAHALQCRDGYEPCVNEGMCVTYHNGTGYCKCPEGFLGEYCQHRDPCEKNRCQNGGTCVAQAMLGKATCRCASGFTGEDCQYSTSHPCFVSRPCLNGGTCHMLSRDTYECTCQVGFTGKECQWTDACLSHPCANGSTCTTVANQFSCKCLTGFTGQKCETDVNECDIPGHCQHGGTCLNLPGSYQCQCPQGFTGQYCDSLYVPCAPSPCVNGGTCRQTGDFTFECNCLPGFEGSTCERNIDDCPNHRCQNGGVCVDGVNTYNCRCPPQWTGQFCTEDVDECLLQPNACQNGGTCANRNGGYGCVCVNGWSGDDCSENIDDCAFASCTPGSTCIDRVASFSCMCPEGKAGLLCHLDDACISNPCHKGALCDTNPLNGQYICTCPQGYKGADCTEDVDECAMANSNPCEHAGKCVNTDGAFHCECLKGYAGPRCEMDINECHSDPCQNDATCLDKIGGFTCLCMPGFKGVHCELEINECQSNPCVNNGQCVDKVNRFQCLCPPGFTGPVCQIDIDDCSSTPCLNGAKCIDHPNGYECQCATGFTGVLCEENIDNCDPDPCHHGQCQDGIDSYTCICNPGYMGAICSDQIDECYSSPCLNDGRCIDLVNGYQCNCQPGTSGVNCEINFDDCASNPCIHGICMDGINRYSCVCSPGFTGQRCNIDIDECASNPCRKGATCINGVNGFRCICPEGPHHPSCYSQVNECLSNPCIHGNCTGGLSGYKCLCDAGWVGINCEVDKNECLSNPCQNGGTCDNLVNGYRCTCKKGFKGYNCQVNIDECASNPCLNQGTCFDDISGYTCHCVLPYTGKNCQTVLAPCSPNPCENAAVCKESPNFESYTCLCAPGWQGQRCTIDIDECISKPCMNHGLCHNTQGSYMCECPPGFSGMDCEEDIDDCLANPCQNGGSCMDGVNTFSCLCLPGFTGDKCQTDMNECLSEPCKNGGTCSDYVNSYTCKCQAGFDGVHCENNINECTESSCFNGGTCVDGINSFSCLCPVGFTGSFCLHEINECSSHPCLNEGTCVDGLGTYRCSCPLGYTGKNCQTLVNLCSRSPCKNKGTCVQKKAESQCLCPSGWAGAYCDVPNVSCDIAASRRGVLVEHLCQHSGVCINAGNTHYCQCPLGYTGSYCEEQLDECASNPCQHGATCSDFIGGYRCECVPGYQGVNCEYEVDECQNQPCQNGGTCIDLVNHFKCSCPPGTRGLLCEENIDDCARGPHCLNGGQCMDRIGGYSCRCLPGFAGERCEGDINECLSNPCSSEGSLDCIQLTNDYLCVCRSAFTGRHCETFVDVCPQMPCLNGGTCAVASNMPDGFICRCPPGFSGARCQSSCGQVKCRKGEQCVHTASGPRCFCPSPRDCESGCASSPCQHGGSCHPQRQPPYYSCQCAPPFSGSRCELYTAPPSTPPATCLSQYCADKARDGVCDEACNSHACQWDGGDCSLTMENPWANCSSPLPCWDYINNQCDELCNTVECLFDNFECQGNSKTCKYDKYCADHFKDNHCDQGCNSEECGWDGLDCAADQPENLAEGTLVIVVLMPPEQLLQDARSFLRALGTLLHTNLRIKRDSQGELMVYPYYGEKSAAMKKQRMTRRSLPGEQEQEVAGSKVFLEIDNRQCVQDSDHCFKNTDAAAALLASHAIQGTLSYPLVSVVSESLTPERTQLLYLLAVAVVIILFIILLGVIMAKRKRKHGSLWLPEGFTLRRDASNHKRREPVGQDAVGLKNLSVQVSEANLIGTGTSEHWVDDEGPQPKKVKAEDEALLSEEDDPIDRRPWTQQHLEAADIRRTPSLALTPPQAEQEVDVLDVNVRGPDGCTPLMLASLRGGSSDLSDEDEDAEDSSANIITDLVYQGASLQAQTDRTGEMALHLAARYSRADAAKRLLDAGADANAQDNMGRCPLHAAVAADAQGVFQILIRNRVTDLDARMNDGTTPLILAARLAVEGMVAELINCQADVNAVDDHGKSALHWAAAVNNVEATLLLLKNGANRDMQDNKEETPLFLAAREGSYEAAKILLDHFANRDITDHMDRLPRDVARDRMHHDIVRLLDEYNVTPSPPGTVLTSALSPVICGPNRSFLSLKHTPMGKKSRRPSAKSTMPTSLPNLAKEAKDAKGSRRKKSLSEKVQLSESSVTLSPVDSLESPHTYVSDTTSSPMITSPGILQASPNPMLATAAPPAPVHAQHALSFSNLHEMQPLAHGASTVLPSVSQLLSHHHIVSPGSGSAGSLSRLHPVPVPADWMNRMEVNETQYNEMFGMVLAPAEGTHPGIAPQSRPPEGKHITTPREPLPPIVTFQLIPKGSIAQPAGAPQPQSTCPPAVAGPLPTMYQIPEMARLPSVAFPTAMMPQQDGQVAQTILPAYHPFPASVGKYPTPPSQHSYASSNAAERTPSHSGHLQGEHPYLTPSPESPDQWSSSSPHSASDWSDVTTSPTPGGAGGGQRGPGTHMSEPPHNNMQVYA

Compound | composite z-score [1] | composite z-score [2] | composite z-score [3] | composite z-score [4] | composite z-score [5] | composite z-score [6] | composite z-score [7] | z-score [8] | composite z-score [9] | composite z-score [10] | composite z-score [11] | z-score [12] | z-score [13] | z-score [14] | composite z-score [15] | z-score [16] | composite z-score [17] | composite z-score [18] | composite z-score [19] | composite z-score [20]
CCCCC(=C=CC[C@H](O)c1ccc(OCCO)cc1)C[C@H](O)c1cc(Cl)cc(Cl)c1O | -0.268 | 0.092 | -0.186 | 0.214 | 0.323 | 1.05 | 0.965 | -2 (inactive) | 0.236 | -0.264 | 1.18 | 0.294 (inactive) | -3.5 (inactive) | -0.15 (inactive) | 1.54 | 0.0374 (inactive) | -0.192 | 0.563 | 0.62 | -0.183
COCCOC(=O)N1C(=O)[C@@]2(c3ccccc31)[C@H](c1ccccc1OCCO)N1[C@H](c3ccccc3)[C@H](c3ccccc3)OC(=O)[C@H]1[C@@H]2C(N)=O | -0.299 | 0.692 | -0.0015 | 0.725 | 1.23 | 0.133 | 1.3 | -2.08 (inactive) | 0.971 | -0.0645 | 1.56 | 1.83 (inactive) | 1.54 (inactive) | 3.59 (inactive) | 2.89 | 0.0834 (inactive) | 0.198 | 0.463 | 1.08 | 0.0258
CC(C)C[C@@H]1NC(=O)CNC(=O)[C@@]23C(=O)N[C@@H](Cc4ccccc4)C2[C@H](C)[C@@]2(C)O[C@H]2C3/C=C/C/C=C\CNC1=O (stereo not given in full) | -0.454 | 0.109 | -0.087 | 0.68 | 0.429 | 0.345 | 0.919 | 1.4 (inactive) | 0.0427 | -0.171 | 1.31 | -0.536 (inactive) | -0.26 (inactive) | -0.0716 (inactive) | 2.72 | -0.461 (inactive) | -0.159 | 0.363 | 1.01 | -0.0828
C[C@@]12COC[C@]13C=C(Br)[C@H](C2)[C@@]1(CO1)C3=O | 0.129 | -1.21 | -0.04 | -0.455 | -0.895 | -0.708 | -1.12 | -0.293 (inactive) | -0.476 | -0.134 | -1.78 | -0.0556 (inactive) | -2.25 (inactive) | -0.0407 (inactive) | -2.15 | -0.768 (inactive) | -0.207 | -0.508 | -0.233 | -0.178
C=CCC(OC(C)=O)[C@@H]1[C@@H](N(Cc2ccc(-c3ccccc3)cc2)C(=O)Cc2ccc(F)cc2)c2cc(OCCCO)ccc2N1C(=O)Cc1ccc2ccccc2c1 (stereo not given in full) | -0.0873 | -0.286 | -0.0271 | -0.214 | -0.821 | -0.0447 | -0.84 | 0.0197 (inactive) | 0.252 | -0.0047 | -0.848 | -0.106 (inactive) | 0.412 (inactive) | 0.0926 (inactive) | 2.46 | 0.708 (inactive) | 0.385 | 0.115 | 0.151 | -0.0828
COC(=O)C(CC#Cc1ccc2c(c1)[C@]1(C(=O)N2)[C@H](c2ccc(OCCO)cc2)N2[C@H](c3ccccc3)[C@H](c3ccccc3)OC(=O)[C@H]2[C@@H]1C(=O)N1CCN(c2ncccn2)CC1)C(=O)OC | -0.505 | 1.01 | 0.0275 | 1.12 | 1.51 | 0.746 | 1.27 | 1.45 (inactive) | 0.643 | 0.386 | 1.55 | 0.722 (inactive) | 1.82 (inactive) | 3.83 (inactive) | 2.31 | -0.0711 (inactive) | 0.0971 | 1.36 | 1.05 | 0.153
CCOC(=O)C[C@H]1[C@H](OC(=O)c2ccccc2-c2ccccc2)[C@@H](NC(=O)c2ccccc2)c2cc(OCCCO)ccc2N1C(=O)c1ccccc1 | -0.304 | 0.0919 | -0.0885 | 0.585 | 0.494 | 0.127 | 0.0357 | 0.0899 (inactive) | 0.0801 | 0.0274 | 0.0302 | -0.0764 (inactive) | 0.587 (inactive) | 1.58 (inactive) | 1.22 | -1.11 (inactive) | -0.214 | 0.169 | 0.243 | -0.0726
CC(C)(C)OC(=O)CC[C@]12N=C(c3ccc(OCCCO)cc3)O[C@H]1c1ccccc1N(Cc1ccccc1)C2=O | 0.555 | 0.178 | 0.0436 | 0.329 | 0.0567 | 0.457 | 1.13 | -1.7 (inactive) | 0.259 | -0.187 | 1.54 | 0.429 (inactive) | -1.1 (inactive) | 5.79 (inactive) | 2.72 | 0.911 (inactive) | 0.12 | 0.938 | 0.967 | -0.128
CCOC(=O)C[C@H]1[C@H](OC(=O)c2ccc(C(=O)c3ccccc3)cc2)[C@@H](NC(=O)CC(C)C)c2cc(OCCCO)ccc2N1C(=O)Cc1ccc(OC)cc1 | 0.134 | 0.819 | -0.105 | 0.209 | 0.342 | 0.517 | 0.2 | -1.69 (inactive) | 0.51 | -0.0074 | 0.451 | 0.247 (inactive) | 0.22 (inactive) | 0.265 (inactive) | 0.663 | -0.113 (inactive) | 0.0351 | -0.114 | 0.477 | -0.0585
